Experimental findings from PubChem BioAssay (NCI) are described below.

Among the test systems are NCI-H23 lung; NCI-H226 lung; HOP-62 NSCLC; NCI-H460 lung; HOP-92 NSCLC; NCI-H522 lung; A549/ATCC NSCLC; 786-0 renal; COLO 205 colon; DU-145 prostate; K-562 leukemia; MALME-3M melanoma; MDA-MB-231 breast; RXF 393 renal; SF-268 CNS; SF-295 CNS; SF-539 CNS; UACC-257 melanoma; M14 melanoma; NCI-H322M lung.
What all share (assay): NCI-60 one-dose screen, 48 h (100 = growth as untreated, 0 = no growth, -100 = all killed)
Conditions in all cases: 10 µM unless noted

The structures appear in SMILES notation. About 83,000 compounds went through this panel and 20% of them were active in at least one assay; those are over-represented in the sample as a whole.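 Each cell line was grown in a 96-well plate and treated with one concentration of compound for 48 hours. Values below 10 were considered active.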 A number with no mark means an inactive call. The source made the active and inactive calls.

As to `CCOC(=O)c1nc(Nc2ccc(C(C)=O)cc2)sc1C`, the growth in the assay on NCI-H23 lung was 94.1%; in the assay with NCI-H226 lung it was 98.8%; in the assay on HOP-62 NSCLC, 105%; in the assay on NCI-H460 lung it was 105%; in the assay on HOP-92 NSCLC, 108%; in the assay on NCI-H522 lung, 87.2%. Further, the growth in the assay with A549/ATCC NSCLC is 94.3%; in the assay with 786-0 renal, 96.5%; with COLO 205 colon it was 106%; with DU-145 prostate, 107%; in the assay with K-562 leukemia, 99.1%; in the assay on MALME-3M melanoma, 106%. Further, the growth in the assay with MDA-MB-231 breast was 104%; in the assay on RXF 393 renal, 109%; in the assay with SF-268 CNS it was 102%; in the assay on SF-295 CNS, 92%; with SF-539 CNS it was 97.2%; with UACC-257 melanoma, 102%. The growth in the assay with M14 melanoma is 104%.
Take `CC1=C([Se]CC(OC(=O)[C@@H](CSSC(C)(C)C)NC(=O)OC(C)(C)C)C(=O)NC(C)(C)C)C(=O)c2ccccc2C1=O` (stereo not given in full): the growth in the assay on NCI-H23 lung is -63.7% (active); in the assay with NCI-H226 lung it was -56.8% (active); in the assay on HOP-62 NSCLC it was -51% (active); in the assay on NCI-H460 lung it was -52.1% (active); in the assay on HOP-92 NSCLC it was -72.2% (active); in the assay on NCI-H522 lung, 7.01% (active). In addition, the growth in the assay on A549/ATCC NSCLC is 1.99% (active); in the assay with 786-0 renal, -93.8% (active); in the assay on COLO 205 colon it was -84.7% (active); with DU-145 prostate, -98.7% (active); in the assay with K-562 leukemia it was 31.9%; with MALME-3M melanoma, -65.8% (active). For the same compound, the growth is -42.2% (active) in the assay with MDA-MB-231 breast; -67.3% (active) in the assay with RXF 393 renal; -96.6% (active) in the assay on SF-268 CNS; -42.2% (active) in the assay with SF-295 CNS; -100% (active) in the assay on SF-539 CNS; -60% (active) with UACC-257 melanoma. The growth in the assay with M14 melanoma was -84.8% (active).
As to `CC1(C)C2CC1C1(/C=N\Nc3ccccc3)C(C2)C(C#N)(C#N)C1(C#N)C#N` (stereo not given), the growth in the assay on NCI-H23 lung was 85.1%; with NCI-H226 lung, 86.8%; with HOP-62 NSCLC, 86.1%; in the assay with NCI-H460 lung it was 99%; with HOP-92 NSCLC, 80.9%; with NCI-H522 lung, 77.8%. Further, the growth in the assay with A549/ATCC NSCLC is 93.4%; with 786-0 renal, 100%; with COLO 205 colon it was 115%; in the assay on DU-145 prostate, 101%; in the assay with K-562 leukemia, 84.9%; in the assay on MALME-3M melanoma it was 97.7%. Further, the growth in the assay with MDA-MB-231 breast is 75.8%; with RXF 393 renal, 103%; in the assay on SF-268 CNS, 86.3%; in the assay on SF-295 CNS, 104%; with SF-539 CNS it was 107%; with UACC-257 melanoma it was 98.9%. For the same compound, the growth with M14 melanoma is 83.6%.
For the compound `CCC(C)(c1cc(C(C)(C)C)c(O)c(C(C)(C)C)c1)c1cc(C(C)(C)C)c(O)c(C(C)(C)C)c1`, the growth in the assay on NCI-H23 lung is 96.2%; in the assay with NCI-H226 lung, 100%; in the assay with HOP-62 NSCLC, 92.4%; in the assay on NCI-H460 lung, 106%; in the assay on HOP-92 NSCLC it was 92.9%; in the assay with NCI-H522 lung it was 86.4%. In addition, the growth is 93.5% in the assay with A549/ATCC NSCLC; 99.2% with 786-0 renal; 107% in the assay on COLO 205 colon; 101% with DU-145 prostate; 91.4% in the assay on K-562 leukemia; 94% in the assay with MALME-3M melanoma. Also, the growth was 104% in the assay on RXF 393 renal; 95.4% in the assay on SF-268 CNS; 96.6% in the assay with SF-295 CNS; 105% with SF-539 CNS; 94.8% with UACC-257 melanoma; 98.5% in the assay on M14 melanoma.
In the case of `COc1c(N2CC3CCCN(C(C)=O)C3C2)c(F)cc2c(=O)c(C(=O)N[C@H]3C(O)[C@@H](O)C(CO)O[C@H]3O)cn(C3CC3)c12` (stereo not given in full), the growth is 105% in the assay with NCI-H23 lung; 108% with NCI-H226 lung; 103% in the assay with HOP-62 NSCLC; 108% in the assay on NCI-H460 lung; 103% with HOP-92 NSCLC; 94.9% in the assay on NCI-H522 lung. The growth in the assay with A549/ATCC NSCLC is 103%; with 786-0 renal it was 101%; with COLO 205 colon, 110%; in the assay with DU-145 prostate, 112%; in the assay with K-562 leukemia it was 103%; in the assay on MALME-3M melanoma, 117%. Further, the growth is 103% in the assay on MDA-MB-231 breast; 128% with RXF 393 renal; 92.3% with SF-268 CNS; 103% in the assay with SF-295 CNS; 103% in the assay on SF-539 CNS; 103% in the assay on UACC-257 melanoma. Further, in the assay with M14 melanoma, the growth was 110%.
Regarding `COC1=C(C)C(=O)c2c(c(CCCl)c3n2CCC3O)C1=O` (stereo not given), the growth with NCI-H23 lung is -16.8% (active); in the assay on NCI-H226 lung, -30.8% (active); with HOP-62 NSCLC, -11.2% (active); in the assay on HOP-92 NSCLC, 103%; in the assay on NCI-H522 lung it was -46.1% (active); in the assay with A549/ATCC NSCLC, 4.42% (active). Also, the growth is -21% (active) in the assay on 786-0 renal; -59.2% (active) with COLO 205 colon; 1.19% (active) in the assay with DU-145 prostate; 22% in the assay with K-562 leukemia; -55.7% (active) in the assay on MALME-3M melanoma; -53.7% (active) with RXF 393 renal. For the same compound, the growth was 9.6% (active) in the assay on SF-268 CNS; -12% (active) with SF-295 CNS; -28.8% (active) in the assay on SF-539 CNS; -44.8% (active) in the assay with UACC-257 melanoma; -14.3% (active) in the assay with M14 melanoma.
Take `c1ccc(-c2nc3sc(-c4ccccc4)cn3n2)cc1`: the growth in the assay on NCI-H226 lung was 72.2%; in the assay with NCI-H322M lung it was 88.2%; in the assay on HOP-62 NSCLC it was 66.7%; in the assay on NCI-H460 lung, 93.3%; with HOP-92 NSCLC, 74.4%; with NCI-H522 lung, 80.8%. Besides, the growth was 89.6% in the assay on A549/ATCC NSCLC; 105% in the assay with 786-0 renal; 94.5% in the assay on COLO 205 colon; 84.4% in the assay on DU-145 prostate; 88.5% with K-562 leukemia; 124% in the assay with MALME-3M melanoma. Besides, the growth in the assay on MDA-MB-231 breast is 64.5%; in the assay on RXF 393 renal, 97.7%; in the assay with SF-268 CNS it was 92.3%; in the assay with SF-295 CNS it was 101%; in the assay on SF-539 CNS it was 98.7%; in the assay with UACC-257 melanoma it was 86%.
For the compound `Cc1ccc(S(=O)(=O)N/N=C/C2(c3ccccc3)CC2)cc1`, the growth in the assay on NCI-H23 lung was 101%; with NCI-H226 lung, 113%; with HOP-62 NSCLC it was 99%; in the assay with HOP-92 NSCLC it was 90.5%; with NCI-H522 lung, 105%; in the assay with A549/ATCC NSCLC it was 82%. Besides, the growth in the assay with 786-0 renal was 112%; in the assay on COLO 205 colon, 116%; with DU-145 prostate, 114%; with K-562 leukemia, 97.8%; in the assay with MALME-3M melanoma, 110%; in the assay on MDA-MB-231 breast, 102%. Further, the growth with RXF 393 renal was 94.4%; in the assay on SF-268 CNS, 111%; in the assay with SF-295 CNS, 94.7%; with SF-539 CNS it was 114%; in the assay on UACC-257 melanoma it was 99.7%.
In the case of `Cc1ccc2nc(NC(=O)CSc3nc(Cl)c(C#N)c(-c4ccccc4)n3)sc2c1`, the growth with NCI-H23 lung is 97.9%; in the assay on NCI-H226 lung, 107%; in the assay on HOP-62 NSCLC, 102%; in the assay on NCI-H460 lung, 106%; in the assay on HOP-92 NSCLC, 95%; with NCI-H522 lung it was 86.9%. The growth in the assay on A549/ATCC NSCLC was 98.6%; with 786-0 renal, 103%; in the assay with COLO 205 colon, 110%; in the assay with DU-145 prostate it was 113%; with K-562 leukemia it was 99.7%; with MALME-3M melanoma, 104%. In addition, the growth with MDA-MB-231 breast was 111%; in the assay with RXF 393 renal, 114%; in the assay with SF-268 CNS, 111%; with SF-295 CNS, 101%; in the assay on SF-539 CNS it was 102%; with UACC-257 melanoma it was 101%. The growth in the assay on M14 melanoma was 97.9%.
